Some test systems named below: HCT-15 colon; HT29 colon; SNB-75 CNS; SNB-19 CNS; U251 CNS; PC-3 prostate; SK-MEL-5 melanoma; UACC-62 melanoma; LOX IMVI melanoma; SK-MEL-28 melanoma; SK-MEL-2 melanoma; EKVX NSCLC; SN12C renal; UO-31 renal; TK-10 renal; ACHN renal; CAKI-1 renal; A498 renal; CCRF-CEM leukemia; MOLT-4 leukemia.
Holding throughout (experiment): NCI-60 one-dose screen, 48 h (100 = growth as untreated, 0 = no growth, -100 = all killed)
What all share (conditions): 10 µM unless noted

Values joined by “and” are separate entries in the source; they are usually repeats but may differ in a detail not shown here. Equal values may be shown once. About 83,000 compounds went through this panel and 20% of them were active in at least one assay; those are over-represented in the sample as a whole.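 Cell lines were cultured in 96-well plates, exposed to a single compound concentration, and assessed for percent growth 48 hours later.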 Active and inactive are the calls of the source. How the source made its calls: active means growth percent below 10; inactive means the rest.

As for `CC(=O)Nc1cc(S(=O)(=O)O)cc2cc(S(=O)(=O)O)c(N=Nc3ccccc3)c(O)c12`, the growth is 116% (inactive) and 111% (inactive) in the test with HCT-15 colon; 118% (inactive) and 92.2% (inactive) in the test on HT29 colon; 92.8% (inactive) and 98.1% (inactive) in the test on SNB-75 CNS; 110% (inactive) and 99.9% (inactive) in the test with SNB-19 CNS; 110% (inactive) and 101% (inactive) in the test with U251 CNS; 88.3% (inactive) and 94.9% (inactive) with PC-3 prostate. For the same compound, the growth is 99.4% (inactive) in the test on SK-MEL-5 melanoma; 108% (inactive) and 92.2% (inactive) in the test with UACC-62 melanoma; 103% (inactive) and 98.7% (inactive) with LOX IMVI melanoma; 119% (inactive) and 116% (inactive) in the test on SK-MEL-28 melanoma; 116% (inactive) and 88.7% (inactive) in the test with SK-MEL-2 melanoma; 115% (inactive) and 113% (inactive) in the test with EKVX NSCLC. The growth in the test on SN12C renal was 106% (inactive) and 98.4% (inactive); with UO-31 renal, 94.2% (inactive) and 83.2% (inactive); in the test on TK-10 renal, 110% (inactive) and 98.4% (inactive); in the test with ACHN renal it was 106% (inactive) and 108% (inactive); in the test on CAKI-1 renal it was 99.6% (inactive); in the test on A498 renal, 102% (inactive) and 92.4% (inactive). Moreover, in the test with CCRF-CEM leukemia, the growth is 97.5% (inactive) and 90.8% (inactive).

Turning to `COc1ccc2cc3[n+](cc2c1OC)CCc1cc2c(cc1-3)OCO2`, the growth in the test on HCT-15 colon was 105% (inactive) and 93.4% (inactive); with HT29 colon it was 93.8% (inactive) and 74.1% (inactive); with SNB-75 CNS, 85.5% (inactive) and 81% (inactive); in the test on SNB-19 CNS, 38.6% (inactive) and 42.2% (inactive); in the test on U251 CNS, 25.2% (inactive) and 28.7% (inactive); in the test with PC-3 prostate, 60.1% (inactive) and 60.6% (inactive). The growth with SK-MEL-5 melanoma is 7.33% (active) and 24.3% (inactive); with UACC-62 melanoma, 54.8% (inactive) and 64.9% (inactive); in the test with LOX IMVI melanoma it was 83.6% (inactive) and 86.5% (inactive); with SK-MEL-28 melanoma, 94% (inactive); with SK-MEL-2 melanoma, 90.7% (inactive) and 104% (inactive); in the test on EKVX NSCLC, 26.3% (inactive) and 65.5% (inactive). The growth was 30.2% (inactive) and 49.2% (inactive) in the test with SN12C renal; 76.3% (inactive) and 84.2% (inactive) with UO-31 renal; 137% (inactive) and 98.3% (inactive) with TK-10 renal; 91.2% (inactive) with ACHN renal; 81.7% (inactive) and 89.8% (inactive) in the test on CAKI-1 renal; 86.8% (inactive) and 90.8% (inactive) in the test on A498 renal. For the same compound, the growth is 70.8% (inactive) and 67% (inactive) in the test on CCRF-CEM leukemia; 66% (inactive) and 54.8% (inactive) with MOLT-4 leukemia.

Regarding `CCOc1ccc2nc3cc(N)ccc3c(N)c2c1`, the growth in the test on HCT-15 colon is 107% (inactive) and 90% (inactive); with HT29 colon, 75.7% (inactive) and 60.7% (inactive); in the test with SNB-75 CNS it was 47.6% (inactive); in the test with SNB-19 CNS it was 10.5% (inactive); in the test with U251 CNS, -12.6% (active) and 5.58% (active); with PC-3 prostate, 61.8% (inactive) and 75.6% (inactive). The growth with SK-MEL-5 melanoma is 43.2% (inactive); in the test with UACC-62 melanoma, 73.8% (inactive); in the test with LOX IMVI melanoma, 82.5% (inactive); in the test with SK-MEL-28 melanoma, 75.5% (inactive) and 89.8% (inactive); with SK-MEL-2 melanoma, 20% (inactive) and 24.6% (inactive); in the test on EKVX NSCLC, 57.3% (inactive) and 80% (inactive). For the same compound, the growth in the test with SN12C renal was 18.5% (inactive); in the test with UO-31 renal, 74.9% (inactive) and 63% (inactive); in the test with TK-10 renal, 117% (inactive) and 122% (inactive); in the test with ACHN renal it was 90% (inactive) and 83.7% (inactive); in the test on CAKI-1 renal, 100% (inactive) and 108% (inactive); in the test on A498 renal it was 71% (inactive) and 79.9% (inactive). For the same compound, the growth in the test with CCRF-CEM leukemia is 68.5% (inactive) and 54.2% (inactive); in the test with MOLT-4 leukemia it was 34.9% (inactive) and 25.3% (inactive).

As for `CC(=O)Nc1ccc2cc3ccc(NC(C)=O)cc3nc2c1`, the growth was 103% (inactive) and 106% (inactive) with HCT-15 colon; 97.3% (inactive) and 90.1% (inactive) with HT29 colon; 71.1% (inactive) and 83.1% (inactive) in the test with SNB-75 CNS; 79.2% (inactive) and 73.4% (inactive) with SNB-19 CNS; 74.3% (inactive) and 72.3% (inactive) in the test with U251 CNS; 75.1% (inactive) and 42.4% (inactive) in the test with PC-3 prostate. In addition, the growth with SK-MEL-5 melanoma is 92.2% (inactive) and 105% (inactive); in the test with UACC-62 melanoma, 82.2% (inactive) and 85.7% (inactive); with LOX IMVI melanoma, 89% (inactive) and 85.9% (inactive); in the test on SK-MEL-28 melanoma, 110% (inactive) and 139% (inactive); with SK-MEL-2 melanoma, 95.9% (inactive) and 108% (inactive); with EKVX NSCLC it was 80.6% (inactive) and 78.4% (inactive). Further, the growth in the test on SN12C renal was 52.6% (inactive) and 52.2% (inactive); with UO-31 renal it was 79% (inactive) and 76% (inactive); in the test with TK-10 renal it was 136% (inactive) and 119% (inactive); in the test on ACHN renal, 79.1% (inactive) and 58.4% (inactive); in the test with CAKI-1 renal, 45.9% (inactive) and 97.2% (inactive); in the test with A498 renal, 115% (inactive) and 113% (inactive). Besides, the growth in the test with CCRF-CEM leukemia was 78.9% (inactive) and 104% (inactive).
